Rows were chosen to be rich in hits. Some 1.7% of all compounds tested hit in one or more screens of this group.
CFTR F508del cor: CFTR F508del correction in bronchial cells; AID 720511; CFBE cells, YFP halide quenching; stimulated with forskolin plus potentiator P3; % fluorescence drop versus neutral controls; activity (quench increase), % at 7.58 µM; 0.36% of 350,000 active;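 active = mean added fluorescence quench of at least 8% versus neutral control, with both replicates also reaching 8%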;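 also: cells transiently co-express mutant CFTR-F508del with the halide-sensitive YFP; corrector assay measuring rescue of mutant channel to the surface after 24 h compound exposure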
FGF22 binding: binders of recombinant human FGF22 by thermal shift. SYPRO orange fluorescence; percent of sucrose octasulfate shift, DMSO zero. activity (Tm shift, normalised), % at 9.99 µM. 1.5% of 340,000 active. AID 651658;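 active = mean Tm shift, scaled 0 neutral to 100 positive control, at about 1.3% or above, every replicate too, limit read from the data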
Target sequence (Q9HCT0 whole entry, looked up): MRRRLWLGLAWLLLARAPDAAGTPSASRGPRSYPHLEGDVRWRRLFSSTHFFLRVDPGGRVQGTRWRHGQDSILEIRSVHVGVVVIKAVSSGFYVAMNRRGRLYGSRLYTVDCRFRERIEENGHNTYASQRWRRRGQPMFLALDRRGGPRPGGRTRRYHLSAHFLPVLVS
Vif inh: blocks HIV Vif function; HEK293T cells, Vif self-association by quenched fluorescence, imaging, 24 h; AID 602346; 0.35% of 340,000 active; inhibition, % at 7.49 µM; in the data active = inhibition above about 50%, passing the limit was not always enough
* marks the source's active call; other numbers are inactive results; ? = inconclusive; . = no result given.

SMILES	CFTR F508del cor	FGF22 binding	Vif inh
NS(=O)(=O)c1ccc(N/C=C\C(=O)c2ccncc2)cc1	2	43*	-8
COCCN(C(=O)CSc1nnc(-c2cccc(C)c2)n1C)c1c(N)n(Cc2ccccc2)c(=O)[nH]c1=O	2	0	-7
CO[C@@H]1CN(C)C(=O)c2ccc(NC(=O)C3CCCC3)cc2OC[C@@H](C)NC[C@@H]1C	2	0	.
CC(C)C#Cc1ccc([C@H]2[C@H]3CN(C(=O)NC4CCCCC4)CC(=O)N3[C@H]2CO)cc1	2	.	.
CC1CCCCC1NC(=O)CO/N=C/c1ccccc1OC(F)F (stereo not drawn)	.	0	91*
COC(=O)Cc1cc(=O)[nH]c(/N=C(\N)Nc2cccc(C)c2)n1	0	43*	-4
COc1ccc(S(=O)(=O)N(C)C[C@@H]2Oc3ccc(NC(=O)Nc4c(C)noc4C)cc3CC(=O)N([C@H](C)CO)C[C@H]2C)cc1	2	0	.
O=C(O)c1cccc(Nc2ccnc(Nc3cccc(C(=O)O)c3)n2)c1	0	0	140*
C[C@H](CO)N1C[C@H](C)[C@H](CN(C)S(=O)(=O)c2ccc(Cl)cc2)Oc2ccc(NC(=O)CCN3CCOCC3)cc2CC1=O	0	0	.
O=C(O)C[C@H]1C[C@@H]2c3cc(NS(=O)(=O)c4ccc(F)cc4)ccc3O[C@@H]2[C@H](CO)O1	-2	0	.
COC(=O)C[C@@H]1C[C@@H]2c3cc(NC(=O)C4CCC4)ccc3O[C@@H]2[C@H](CO)O1	-2	0	.
COc1ccc2c3c([nH]c2c1)[C@H](CO)N(Cc1ccc(Cl)cc1)CC31CN(Cc2ccccc2)C1	0	.	.
C[C@@H]1CN([C@@H](C)CO)C(=O)Cc2cc(NS(=O)(=O)c3cn(C)cn3)ccc2O[C@H]1CN(C)C(=O)Nc1ccc(F)cc1	-1	0	.
Cc1ccc(Nc2nc(CSc3nnc(-c4ccncc4)n3C)cs2)cc1	.	.	-24
COc1ccc(Nc2nc3cc(-c4sccc4C)sc3c(=O)n2C)cc1OC	9.6*	-1	-5
O=C(C[C@H]1CC[C@@H]2[C@H](COC[C@H](O)CN2Cc2ccc(Oc3ccccc3)cc2)O1)N1CCOCC1	-6	0	.
O=C(COc1ccc(Cl)cc1)NCc1nnc2c3ccccc3c(-c3ccccc3)nn12	.	.	-3
O=C(c1ccccc1)c1ccc[nH]1	-2	43*	3
CO[C@H]1CN(C)C(=O)c2ccc(NC(=O)C3CCC3)cc2OC[C@@H](C)N(Cc2ccncc2)C[C@@H]1C	3	0	.
NS(=O)(=O)c1cc(C(=O)O)cc(N2CCCC2)c1Oc1ccccc1	-1	0	-6
CO[C@H]1CN(C)C(=O)c2cc(NC(=O)C3CC3)ccc2OC[C@@H](C)N(C(=O)c2ccccc2)C[C@H]1C	-1	0	.
O=C(NCCc1c[nH]c2ccccc12)c1ccco1	0	0	-5
C[C@@H]1CN([C@@H](C)CO)C(=O)Cc2cc(N(C)C)ccc2O[C@H]1CN(C)Cc1ccc(C(=O)O)cc1	3	0	.
CN(C)S(=O)(=O)c1ccc(C(=O)OCc2ccc([N+](=O)[O-])cc2)cc1	1	44*	-8
CCN(CC)c1ccc(C(=O)NNC(=O)CCl)cc1	-2	44*	4
SMILES	CFTR F508del cor	FGF22 binding	Vif inh
COc1ccc(-c2cn(CC[C@H]3CC[C@@H](NC(=O)Nc4ccc(F)cc4)[C@@H](CO)O3)nn2)cc1	-3	1	.
COc1ccc(S(=O)(=O)N(C)CC(=O)NCCN2CCOCC2)cc1Cl	-2	0	-3
COc1cc(/C=C2/SC(=S)N(CC(=O)NC(C)(C)C)C2=O)cc(OC)c1OC	.	.	-3
CCCN1C(=O)S/C(=C\c2ccc(N3CCOCC3)o2)C1=O	-1	43*	6
CC(=O)NC(c1ccco1)c1ccc2cccnc2c1O (stereo not drawn)	.	.	38
COc1ccc2c3c(n(C)c2c1)[C@H](CO)N(C(=O)NC(C)C)CC31CCN(CC2CCCCC2)CC1	1	0	.
CCC(Sc1nc(-c2cccc(OC)c2)c(C#N)c(=O)[nH]1)C(=O)Nc1nnc(C(C)C)s1 (stereo not drawn)	0	2.1*	-5
COc1ccc(C(=O)NC(C(=O)NCC(=O)Nc2c(C)cccc2C)C(C)C)cc1 (stereo not drawn)	-2	44*	2
Cc1ccc(-n2cc(-c3ccccc3)c3c(N4CCOCC4)ncnc32)cc1	8.2*	43*	3
C[C@H](CO)N1C[C@H](C)[C@@H](CN(C)Cc2ccc3c(c2)OCCO3)OCc2cn(nn2)CCCC1=O	-4	0	.
Cc1ccc2c(C)c(C(=O)Nc3ccc(S(N)(=O)=O)cc3)oc2c1C	-2	0	-3
COC(=O)c1ccc(N=Cc2c(C(F)(F)F)[nH][nH]c2=O)cc1	-1	43*	0
CCCNC(=O)C[C@@H]1CC[C@H]2[C@@H](COc3ccc(NC(=O)CCC)cc3C(=O)N2C)O1	2	0	.
C[C@@H]1CCCCO[C@H](CN(C)Cc2ccc(Cl)c(Cl)c2)[C@@H](C)CN([C@@H](C)CO)C(=O)c2cc(NS(=O)(=O)c3ccc(Cl)cc3)ccc2O1	12*	0	.
Cn1cnc(S(=O)(=O)N2C[C@H](O)COC[C@H]3O[C@@H](CC(=O)NC4CCC4)CC[C@@H]32)c1	2	0	.
O=C(Nc1ccc(F)cc1)Nc1ccc2c(c1)[C@H]1C[C@@H](CC(=O)N3CCCCC3)O[C@@H](CO)[C@H]1O2	-2	0	.
CCOc1ccc(NC(C)=O)cc1	-2	0	-3
C[C@@H]1CCCCO[C@@H](CN(C)CC2CCCCC2)[C@@H](C)CN([C@@H](C)CO)C(=O)c2cc(NC(=O)Nc3ccc4c(c3)OCO4)ccc2O1	-1	.	.
O=C(N/N=C/C=C/c1ccccc1)c1cccc(Br)c1	1	1.4*	6
COC(=O)c1cccc(Nc2c3c(nc4ccccc24)CCC3)c1	3	0	-12
CNC[C@@H]1Oc2c(NC(=O)Nc3ccc(C(F)(F)F)cc3)cccc2C(=O)N([C@@H](C)CO)C[C@@H]1C	-1	0	.
C[C@@H]1CN([C@@H](C)CO)C(=O)c2cccc(NS(=O)(=O)c3ccccc3)c2O[C@@H]1CN(C)CC1CCCCC1	0	0	.
Cc1ccc(S(=O)(=O)N(C)C[C@H]2Oc3ccc(NC(=O)C4CCCCC4)cc3CC(=O)N([C@@H](C)CO)C[C@H]2C)cc1	-1	0	.
CC(=O)Nc1ccc(C2(c3ccc(NC(C)=O)cc3)NC(=O)c3ccccc32)cc1	2	0	?
CO[C@@H]1CN(C)C(=O)c2ccc(NC(=O)NC(C)C)cc2OC[C@H](C)N(C(=O)CC2CC2)C[C@@H]1C	-2	0	.
SMILES	CFTR F508del cor	FGF22 binding	Vif inh
CC(C(=O)NC1C=CS(=O)(=O)C1)N1C(=O)/C(=C\c2ccccc2)SC1=S (stereo not drawn)	3	0	-24
CCNC(=O)NC(=O)CSc1ccc2ccccc2c1	.	43*	-5
CCCn1c(C)cc(C(=O)COc2ccc(-c3nnco3)cc2)c1C	0	43*	0
CCOc1ccc(C(NC(=O)c2ccco2)c2ccc(OC)c(OC)c2)cc1 (stereo not drawn)	.	.	4
C[C@@H]1CN([C@@H](C)CO)C(=O)Cc2cc(NC(=O)Nc3ccc(C(F)(F)F)cc3)ccc2O[C@H]1CN(C)Cc1ccc2c(c1)OCO2	0	3.7*	.
O=C(NCc1ccccc1)c1ccc(Cl)c(NC2=NC3CS(=O)(=O)CC3S2)c1 (stereo not drawn)	1	0	60*
